# What was measured:
# Assay in all cases: DAPPL (digital affinity profiling via proximity ligation, sequencing); 10 mM Tris-HCl pH 7.5, 50 mM NaCl, 1 mM DTT, 4% glycerol, room temperature, 30 min; GST-TFs on glutathione beads, 16-mer random dsDNA library, 0.1% formaldehyde crosslink after washing; high values mean tight binding
# [1] = target: T1, FLI1 (Homo sapiens, UniProt Q01543 1-452); details: protein: recombinant; tags: N-terminal GST; dsDNA, one strand shown
# T1 sequence: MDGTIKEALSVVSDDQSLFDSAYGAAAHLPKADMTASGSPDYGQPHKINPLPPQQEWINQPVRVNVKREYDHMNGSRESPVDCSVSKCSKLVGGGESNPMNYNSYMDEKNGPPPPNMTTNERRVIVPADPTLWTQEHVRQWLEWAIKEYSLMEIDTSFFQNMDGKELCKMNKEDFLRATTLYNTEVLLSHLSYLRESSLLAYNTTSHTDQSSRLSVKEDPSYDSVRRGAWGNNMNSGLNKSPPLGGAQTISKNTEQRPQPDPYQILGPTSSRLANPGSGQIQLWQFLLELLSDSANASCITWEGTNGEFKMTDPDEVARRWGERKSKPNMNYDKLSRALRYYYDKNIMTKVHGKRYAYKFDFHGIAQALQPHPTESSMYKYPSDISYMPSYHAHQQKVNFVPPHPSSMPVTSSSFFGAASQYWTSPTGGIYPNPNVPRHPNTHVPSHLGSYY
# How it was run: (§1)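 After expression in yeast as GST fusions, human transcription factors were bound to glutathione beads, DNA-barcoded and mixed with a tag-only sample. The pools were incubated with 200 nmole of a 16-mer random double-stranded DNA library in Tris/NaCl/DTT/glycerol buffer (30 min, room temperature), washed and crosslinked with 0.1% formaldehyde. Proximity ligation with BsaI/T4 ligase ran for 1 h at 37 °C, before PCR amplification and sequencing on an Illumina NextSeq500. Binding signal is a hexamer's read frequency for a factor divided by its frequency for the tag-only sample.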
# [2] = target: T2, ELK1 (Homo sapiens, UniProt P19419 1-428); details: protein: recombinant; tags: N-terminal GST; dsDNA, one strand shown
# T2 sequence: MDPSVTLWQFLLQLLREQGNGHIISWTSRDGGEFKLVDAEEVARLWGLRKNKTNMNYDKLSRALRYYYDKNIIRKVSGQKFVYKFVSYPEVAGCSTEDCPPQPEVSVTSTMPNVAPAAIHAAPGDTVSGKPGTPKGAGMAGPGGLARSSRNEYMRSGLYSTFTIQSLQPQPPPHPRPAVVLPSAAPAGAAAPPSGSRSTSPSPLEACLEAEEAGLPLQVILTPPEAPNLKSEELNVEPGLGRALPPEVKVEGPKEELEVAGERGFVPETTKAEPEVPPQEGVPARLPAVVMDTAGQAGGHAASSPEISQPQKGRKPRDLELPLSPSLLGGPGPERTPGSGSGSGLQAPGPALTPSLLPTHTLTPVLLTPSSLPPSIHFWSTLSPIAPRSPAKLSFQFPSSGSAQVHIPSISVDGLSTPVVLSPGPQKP
# How it was run: as §1
# [3] = target: T3, GABPA (Homo sapiens, UniProt Q06546 1-454); details: protein: recombinant; tags: N-terminal GST; dsDNA, one strand shown
# T3 sequence: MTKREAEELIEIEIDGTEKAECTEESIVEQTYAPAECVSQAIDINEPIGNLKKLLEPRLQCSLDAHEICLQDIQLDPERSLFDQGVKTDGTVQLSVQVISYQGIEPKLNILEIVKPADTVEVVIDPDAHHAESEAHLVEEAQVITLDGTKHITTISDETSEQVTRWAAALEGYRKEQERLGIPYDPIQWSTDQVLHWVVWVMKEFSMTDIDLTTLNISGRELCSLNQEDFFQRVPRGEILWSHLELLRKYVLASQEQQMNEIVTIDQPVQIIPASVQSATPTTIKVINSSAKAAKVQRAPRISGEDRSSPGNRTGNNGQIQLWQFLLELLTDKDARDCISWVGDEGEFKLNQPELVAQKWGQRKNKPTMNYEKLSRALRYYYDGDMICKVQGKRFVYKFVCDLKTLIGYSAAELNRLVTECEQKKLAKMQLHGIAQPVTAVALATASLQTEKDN
# How it was run: as §1
# [4] = target: T4, ERG (Homo sapiens, UniProt P11308 1-479); details: protein: recombinant; tags: N-terminal GST; dsDNA, one strand shown
# T4 sequence: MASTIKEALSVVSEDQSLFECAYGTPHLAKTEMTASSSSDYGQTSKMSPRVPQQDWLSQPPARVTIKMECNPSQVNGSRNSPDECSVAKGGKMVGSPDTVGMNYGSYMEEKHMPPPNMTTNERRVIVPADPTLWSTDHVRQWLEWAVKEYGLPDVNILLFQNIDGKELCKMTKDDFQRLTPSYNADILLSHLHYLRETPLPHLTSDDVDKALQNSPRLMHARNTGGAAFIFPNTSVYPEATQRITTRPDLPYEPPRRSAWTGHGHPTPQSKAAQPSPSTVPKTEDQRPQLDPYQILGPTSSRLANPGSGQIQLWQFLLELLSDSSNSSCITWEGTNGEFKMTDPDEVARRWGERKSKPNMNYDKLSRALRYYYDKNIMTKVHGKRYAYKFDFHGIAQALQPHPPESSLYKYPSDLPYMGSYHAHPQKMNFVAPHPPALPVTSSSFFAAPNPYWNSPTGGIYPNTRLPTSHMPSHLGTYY
# How it was run: as §1
# [5] = target: ELF1 (Homo sapiens, UniProt P32519 1-619); details: protein: recombinant; tags: N-terminal GST; dsDNA, one strand shown
# How it was run: as §1
# [6] = target: T5, EHF (Homo sapiens, UniProt Q9NZC4 1-300); details: protein: recombinant; tags: N-terminal GST; dsDNA, one strand shown
# T5 sequence: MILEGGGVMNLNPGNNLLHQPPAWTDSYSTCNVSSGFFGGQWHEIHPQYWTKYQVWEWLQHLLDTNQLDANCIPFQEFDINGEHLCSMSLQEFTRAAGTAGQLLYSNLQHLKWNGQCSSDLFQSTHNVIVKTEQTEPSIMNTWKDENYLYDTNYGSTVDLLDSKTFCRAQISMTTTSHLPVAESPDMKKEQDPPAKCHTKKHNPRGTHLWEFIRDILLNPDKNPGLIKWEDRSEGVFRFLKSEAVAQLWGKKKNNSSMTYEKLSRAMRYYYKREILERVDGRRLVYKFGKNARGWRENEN
# How it was run: as §1
# [7] = target: SPI1 (Homo sapiens, UniProt P17947 1-270); details: protein: recombinant; tags: N-terminal GST; dsDNA, one strand shown
# How it was run: as §1
# [8] = target: SPIB (Homo sapiens, UniProt Q01892 1-262); details: protein: recombinant; tags: N-terminal GST; dsDNA, one strand shown
# How it was run: as §1
# [9] = target: T6, ELK3 (Homo sapiens, UniProt P41970 1-407); details: protein: recombinant; tags: N-terminal GST; dsDNA, one strand shown
# T6 sequence: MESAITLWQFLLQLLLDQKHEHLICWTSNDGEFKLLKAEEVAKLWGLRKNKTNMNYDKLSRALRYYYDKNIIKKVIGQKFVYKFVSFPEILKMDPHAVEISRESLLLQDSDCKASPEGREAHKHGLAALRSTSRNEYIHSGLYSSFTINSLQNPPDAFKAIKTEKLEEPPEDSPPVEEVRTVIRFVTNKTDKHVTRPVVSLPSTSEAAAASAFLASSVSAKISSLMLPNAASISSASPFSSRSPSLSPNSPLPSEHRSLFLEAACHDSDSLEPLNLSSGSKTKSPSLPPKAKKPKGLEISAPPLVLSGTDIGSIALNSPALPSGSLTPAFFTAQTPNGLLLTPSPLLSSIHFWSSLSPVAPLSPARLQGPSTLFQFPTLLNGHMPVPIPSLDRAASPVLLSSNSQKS
# How it was run: as §1
# [10] = target: T7, FEV (Homo sapiens, UniProt Q99581 1-238); details: protein: recombinant; tags: N-terminal GST; dsDNA, one strand shown
# T7 sequence: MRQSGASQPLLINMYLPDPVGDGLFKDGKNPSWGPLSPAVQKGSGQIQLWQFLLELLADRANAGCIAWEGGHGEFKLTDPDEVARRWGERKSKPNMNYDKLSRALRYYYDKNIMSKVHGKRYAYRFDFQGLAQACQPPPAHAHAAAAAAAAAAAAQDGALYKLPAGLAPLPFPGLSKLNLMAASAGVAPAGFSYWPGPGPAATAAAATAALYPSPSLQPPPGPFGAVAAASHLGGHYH
# How it was run: as §1
# [11] = target: ETV5 (Homo sapiens, UniProt P41161 1-510); details: protein: recombinant; tags: N-terminal GST; dsDNA, one strand shown
# How it was run: as §1
# [12] = target: HSF1 (Homo sapiens, UniProt Q00613 1-529); details: protein: recombinant; tags: N-terminal GST; chain copies: 3; dsDNA, one strand shown
# How it was run: as §1
# [13] = target: T8, SPIC (Homo sapiens, UniProt Q8N5J4 1-248); details: protein: recombinant; tags: N-terminal GST; dsDNA, one strand shown
# T8 sequence: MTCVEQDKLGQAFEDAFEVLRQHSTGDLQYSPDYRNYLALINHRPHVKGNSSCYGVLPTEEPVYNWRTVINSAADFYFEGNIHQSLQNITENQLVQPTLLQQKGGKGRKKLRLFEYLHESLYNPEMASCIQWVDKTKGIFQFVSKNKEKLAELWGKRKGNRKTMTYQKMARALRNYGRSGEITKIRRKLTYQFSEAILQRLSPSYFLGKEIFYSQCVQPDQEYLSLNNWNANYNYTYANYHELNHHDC
# How it was run: as §1
# [14] = target: ELF4 (Homo sapiens, UniProt Q99607 1-663); details: protein: recombinant; tags: N-terminal GST; dsDNA, one strand shown
# How it was run: as §1
# [15] = target: T9, ELK4 (Homo sapiens, UniProt P28324-2 1-405); details: protein: recombinant; tags: N-terminal GST; dsDNA, one strand shown
# T9 sequence: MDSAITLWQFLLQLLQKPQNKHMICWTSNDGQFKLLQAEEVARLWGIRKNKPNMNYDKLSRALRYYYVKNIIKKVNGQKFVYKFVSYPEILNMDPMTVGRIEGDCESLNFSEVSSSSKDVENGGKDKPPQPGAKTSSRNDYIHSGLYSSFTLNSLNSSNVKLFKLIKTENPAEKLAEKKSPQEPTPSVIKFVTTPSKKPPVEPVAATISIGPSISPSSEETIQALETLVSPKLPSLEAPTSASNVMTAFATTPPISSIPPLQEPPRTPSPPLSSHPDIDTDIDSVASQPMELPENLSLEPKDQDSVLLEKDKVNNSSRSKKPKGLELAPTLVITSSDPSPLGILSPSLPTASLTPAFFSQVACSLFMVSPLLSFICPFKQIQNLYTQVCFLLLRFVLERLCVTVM
# How it was run: as §1
# [16] = target: T10, ETV2 (Homo sapiens, UniProt O00321 1-342); details: protein: recombinant; tags: N-terminal GST; dsDNA, one strand shown
# T10 sequence: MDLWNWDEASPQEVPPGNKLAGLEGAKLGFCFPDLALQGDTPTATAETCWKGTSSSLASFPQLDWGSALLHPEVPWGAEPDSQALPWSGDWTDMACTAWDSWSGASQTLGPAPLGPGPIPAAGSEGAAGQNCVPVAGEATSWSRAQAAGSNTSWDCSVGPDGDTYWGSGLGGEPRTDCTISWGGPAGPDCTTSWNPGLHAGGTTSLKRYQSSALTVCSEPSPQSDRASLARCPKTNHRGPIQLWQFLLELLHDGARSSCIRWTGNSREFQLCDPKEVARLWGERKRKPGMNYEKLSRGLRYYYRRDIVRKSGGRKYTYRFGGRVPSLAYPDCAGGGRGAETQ
# How it was run: as §1
# [17] = target: T11, ELF3 (Homo sapiens, UniProt P78545 1-371); details: protein: recombinant; tags: N-terminal GST; dsDNA, one strand shown
# T11 sequence: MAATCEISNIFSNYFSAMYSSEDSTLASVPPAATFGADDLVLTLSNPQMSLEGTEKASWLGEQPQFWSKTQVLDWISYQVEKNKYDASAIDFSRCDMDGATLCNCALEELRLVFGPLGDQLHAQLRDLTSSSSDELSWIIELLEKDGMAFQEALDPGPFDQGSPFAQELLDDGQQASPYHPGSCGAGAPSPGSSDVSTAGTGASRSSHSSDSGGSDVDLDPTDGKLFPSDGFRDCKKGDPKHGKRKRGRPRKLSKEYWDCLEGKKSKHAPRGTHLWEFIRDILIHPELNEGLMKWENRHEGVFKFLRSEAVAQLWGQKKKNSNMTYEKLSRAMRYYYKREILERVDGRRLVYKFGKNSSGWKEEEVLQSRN
# How it was run: as §1
# [18] = target: CRX (Homo sapiens, UniProt O43186 1-299); details: protein: recombinant; tags: N-terminal GST; dsDNA, one strand shown
# How it was run: as §1
# [19] = target: ETV1 (Homo sapiens, UniProt P50549 1-477); details: protein: recombinant; tags: N-terminal GST; dsDNA, one strand shown
# How it was run: as §1
# Chain of ELF4 (Q99607 whole entry): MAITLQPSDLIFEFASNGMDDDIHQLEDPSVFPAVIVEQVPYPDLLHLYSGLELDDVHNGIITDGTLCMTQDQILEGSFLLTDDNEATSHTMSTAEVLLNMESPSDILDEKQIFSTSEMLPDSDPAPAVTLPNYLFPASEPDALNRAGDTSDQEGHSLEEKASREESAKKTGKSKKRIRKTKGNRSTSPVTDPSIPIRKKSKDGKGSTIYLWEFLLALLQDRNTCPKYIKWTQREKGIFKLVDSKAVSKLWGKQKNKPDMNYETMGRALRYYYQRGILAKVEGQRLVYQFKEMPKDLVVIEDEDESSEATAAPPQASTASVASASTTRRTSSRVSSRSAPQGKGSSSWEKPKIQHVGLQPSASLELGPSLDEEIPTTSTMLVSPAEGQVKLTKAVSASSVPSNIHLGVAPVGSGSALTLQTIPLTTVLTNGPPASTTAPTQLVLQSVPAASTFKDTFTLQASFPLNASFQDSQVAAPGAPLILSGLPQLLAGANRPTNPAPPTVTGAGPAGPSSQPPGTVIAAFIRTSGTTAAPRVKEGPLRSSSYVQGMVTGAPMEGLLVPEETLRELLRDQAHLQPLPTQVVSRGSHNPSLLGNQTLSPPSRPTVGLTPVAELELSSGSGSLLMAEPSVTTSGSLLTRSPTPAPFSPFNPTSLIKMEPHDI
# Chain of ETV5 (P41161 whole entry): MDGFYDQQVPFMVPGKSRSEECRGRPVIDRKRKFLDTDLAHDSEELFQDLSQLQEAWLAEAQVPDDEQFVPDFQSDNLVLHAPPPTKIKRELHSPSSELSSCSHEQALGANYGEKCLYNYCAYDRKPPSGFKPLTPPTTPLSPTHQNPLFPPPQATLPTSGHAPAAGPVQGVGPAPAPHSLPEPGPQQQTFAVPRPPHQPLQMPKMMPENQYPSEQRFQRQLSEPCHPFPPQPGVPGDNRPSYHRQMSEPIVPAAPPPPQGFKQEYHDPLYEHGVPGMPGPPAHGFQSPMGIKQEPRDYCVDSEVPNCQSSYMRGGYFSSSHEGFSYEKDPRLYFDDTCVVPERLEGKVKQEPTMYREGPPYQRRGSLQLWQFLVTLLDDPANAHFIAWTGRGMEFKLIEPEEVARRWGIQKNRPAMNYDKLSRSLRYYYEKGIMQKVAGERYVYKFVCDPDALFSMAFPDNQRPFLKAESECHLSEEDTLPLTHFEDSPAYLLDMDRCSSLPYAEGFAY
# Chain of SPIB (Q01892 whole entry): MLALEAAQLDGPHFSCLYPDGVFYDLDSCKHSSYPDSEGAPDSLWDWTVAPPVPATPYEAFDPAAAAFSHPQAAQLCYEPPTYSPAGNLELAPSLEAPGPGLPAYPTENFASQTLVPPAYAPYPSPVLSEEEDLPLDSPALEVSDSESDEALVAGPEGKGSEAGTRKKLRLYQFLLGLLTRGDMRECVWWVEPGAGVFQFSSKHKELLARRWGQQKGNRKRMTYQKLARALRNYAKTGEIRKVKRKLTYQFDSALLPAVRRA
# Chain of ELF1 (P32519 whole entry): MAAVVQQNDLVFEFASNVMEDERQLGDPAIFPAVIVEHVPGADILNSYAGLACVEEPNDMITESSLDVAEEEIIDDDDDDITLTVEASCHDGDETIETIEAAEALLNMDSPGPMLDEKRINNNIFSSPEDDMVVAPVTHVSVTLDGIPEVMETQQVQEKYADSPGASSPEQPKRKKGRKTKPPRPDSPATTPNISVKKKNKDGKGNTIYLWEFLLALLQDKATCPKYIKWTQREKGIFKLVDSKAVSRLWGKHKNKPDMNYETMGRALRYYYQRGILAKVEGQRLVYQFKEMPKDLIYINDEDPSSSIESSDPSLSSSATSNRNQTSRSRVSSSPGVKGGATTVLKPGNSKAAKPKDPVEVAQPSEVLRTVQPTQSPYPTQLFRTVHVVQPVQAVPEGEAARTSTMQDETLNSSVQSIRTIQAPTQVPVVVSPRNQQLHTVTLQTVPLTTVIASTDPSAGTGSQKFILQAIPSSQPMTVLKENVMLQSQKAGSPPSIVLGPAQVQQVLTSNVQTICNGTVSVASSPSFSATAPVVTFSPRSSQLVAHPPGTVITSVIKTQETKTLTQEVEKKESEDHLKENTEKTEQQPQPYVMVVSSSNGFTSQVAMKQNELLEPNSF
# Chain of CRX (O43186 whole entry): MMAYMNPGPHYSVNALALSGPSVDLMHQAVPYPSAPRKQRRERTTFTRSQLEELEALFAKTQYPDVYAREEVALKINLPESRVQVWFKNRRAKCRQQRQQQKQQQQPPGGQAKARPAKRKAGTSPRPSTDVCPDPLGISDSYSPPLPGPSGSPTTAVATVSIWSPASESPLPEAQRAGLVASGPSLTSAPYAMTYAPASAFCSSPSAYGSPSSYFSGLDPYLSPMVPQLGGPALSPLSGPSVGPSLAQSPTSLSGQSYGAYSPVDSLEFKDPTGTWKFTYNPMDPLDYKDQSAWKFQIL
# Chain of HSF1 (Q00613 whole entry): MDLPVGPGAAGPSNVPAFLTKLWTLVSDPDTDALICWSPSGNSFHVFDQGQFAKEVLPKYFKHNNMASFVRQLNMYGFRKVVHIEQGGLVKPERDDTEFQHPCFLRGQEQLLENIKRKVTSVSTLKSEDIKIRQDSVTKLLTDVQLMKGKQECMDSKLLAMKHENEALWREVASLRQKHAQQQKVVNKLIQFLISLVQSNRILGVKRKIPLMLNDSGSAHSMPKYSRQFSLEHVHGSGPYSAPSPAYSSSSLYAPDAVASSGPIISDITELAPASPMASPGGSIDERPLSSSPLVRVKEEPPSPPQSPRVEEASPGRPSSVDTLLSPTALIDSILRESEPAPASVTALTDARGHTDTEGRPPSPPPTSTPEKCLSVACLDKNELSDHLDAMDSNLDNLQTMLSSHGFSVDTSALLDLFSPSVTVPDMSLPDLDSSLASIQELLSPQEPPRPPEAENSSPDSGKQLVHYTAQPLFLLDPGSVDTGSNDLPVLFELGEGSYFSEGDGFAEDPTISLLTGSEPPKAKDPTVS
# Chain of ETV1 (P50549 whole entry): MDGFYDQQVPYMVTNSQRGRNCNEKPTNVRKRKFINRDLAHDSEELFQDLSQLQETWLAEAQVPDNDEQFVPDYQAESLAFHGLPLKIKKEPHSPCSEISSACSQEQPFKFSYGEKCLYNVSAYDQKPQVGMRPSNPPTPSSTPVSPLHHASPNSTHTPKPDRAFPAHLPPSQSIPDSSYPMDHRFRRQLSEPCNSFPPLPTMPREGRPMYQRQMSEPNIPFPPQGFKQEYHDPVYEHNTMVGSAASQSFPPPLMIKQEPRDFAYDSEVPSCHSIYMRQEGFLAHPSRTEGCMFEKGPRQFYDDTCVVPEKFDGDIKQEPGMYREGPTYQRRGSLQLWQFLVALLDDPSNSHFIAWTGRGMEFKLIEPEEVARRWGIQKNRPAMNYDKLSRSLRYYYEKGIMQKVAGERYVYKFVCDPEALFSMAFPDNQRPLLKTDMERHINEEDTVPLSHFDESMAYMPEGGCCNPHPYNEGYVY
sequence,measurement,setting,value
TTCCAC,binding signal,[1],"1.39 fold enrichment (6-mer frequency, TF over GST control)"
same,binding signal,[2],"1.28 fold enrichment (6-mer frequency, TF over GST control)"
same,binding signal,[3],"1.38 fold enrichment (6-mer frequency, TF over GST control)"
same,binding signal,[4],"1.4 fold enrichment (6-mer frequency, TF over GST control)"
same,binding signal,[5],"1.45 fold enrichment (6-mer frequency, TF over GST control)"
same,binding signal,[6],"1.33 fold enrichment (6-mer frequency, TF over GST control)"
same,binding signal,[7],"1.42 fold enrichment (6-mer frequency, TF over GST control)"
same,binding signal,[8],"1.35 fold enrichment (6-mer frequency, TF over GST control)"
same,binding signal,[9],"1.5 fold enrichment (6-mer frequency, TF over GST control)"
same,binding signal,[10],"1.37 fold enrichment (6-mer frequency, TF over GST control)"
same,binding signal,[11],"1.41 fold enrichment (6-mer frequency, TF over GST control)"
same,binding signal,[12],"1.83 fold enrichment (6-mer frequency, TF over GST control)"
same,binding signal,[13],"1.57 fold enrichment (6-mer frequency, TF over GST control)"
same,binding signal,[14],"1.42 fold enrichment (6-mer frequency, TF over GST control)"
same,binding signal,[15],"1.39 fold enrichment (6-mer frequency, TF over GST control)"
same,binding signal,[16],"1.42 fold enrichment (6-mer frequency, TF over GST control)"
same,binding signal,[17],"1.38 fold enrichment (6-mer frequency, TF over GST control)"
same,binding signal,[18],"1.26 fold enrichment (6-mer frequency, TF over GST control)"
same,binding signal,[19],"1.38 fold enrichment (6-mer frequency, TF over GST control)"
